Results on 56 molecules are retold here after PubChem BioAssay AID743279 (National Center for Advancing Translational Sciences (NCATS), 2014).

Hit rate of the full screen: of about 360,000 compounds, about 17,000 (4.7%) were called active. Inconclusive results (about 5%) are left out. The list comes from a sample in which actives are over-represented; it also holds similar structures and randomly drawn compounds. Unmarked numbers belong to inactive results. No stated cut-off is given here; in the data, active means activity change below about -50%; inconclusive means mostly about -30% to -49%; inactive means weaker than that.
On the % scale 0 is the no-effect control and ±100 the full control effect.

The nature of the experiment: qHTS for Inhibitors of Inflammasome Signaling: IL-1-beta AlphaLISA Primary Screen. The settings on record: THP-1 LPS/ATP IL-1B secretion, 16 h; at 57.5 µM, hits give low values. The method, boiled down:
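Secreted IL-1B measured by AlphaLISA bead assay after 16 h compound exposure of THP-1 cells; compounds (final up to 57.5 uM) added 1 h before LPS (250 ng/mL) and ATP (1.25 mM) stimulation; lower signal means less secretion.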
Consider `N=C1c2ccccc2-c2ccccc21`, for which the activity change is 3.3%.

Consider `COc1ccccc1NC(=O)CSc1nc2sc3c(c2c(=O)n1-c1ccccc1)CCN(C)C3`, for which the activity change was -4.77%.

Take `CNc1ccc(NC(C)=O)cc1[N+](=O)[O-]`: the activity change is -5%.

Regarding `NC(=O)c1ncn([C@@H]2O[C@H](CN=C3NS(=O)(=O)c4ccccc43)[C@@H](O)[C@H]2O)n1`, the activity change was 21.3%.

For `Cc1ccc([C@H]2C[C@H](O)[C@@H](n3cc(COC(=O)c4ccccc4)nn3)CN2CC2CCCCC2)cc1`, the activity change was -1.43%.

Turning to `C/C(COc1ccccc1)=N\NC(=O)c1nnn(-c2nonc2N)c1-c1ccc(C)cc1`, the activity change was -10.3%.

For `CC1(C(=O)NS(=O)(=O)c2cccc(F)c2)CCN1C(=O)Cc1cc(F)ccc1F` (stereo unspecified), the activity change was 17.9%.

On to `Cc1[nH]c2ccccc2c1/C=N/NC(=O)CNC(=O)c1ccc2c(c1)OCO2`, for which the activity change is 0%.

`COc1ccc(C(=O)C2CCCN(Cc3cccn3-c3ccccn3)C2)c(C)c1` (stereo unspecified): the activity change was -99.7% (active).

Take `COCCCn1c(C(=O)NC2CCCCC2)cc2c(=O)n3cccc(C)c3nc21`: the activity change is -7.13%.

For the molecule `CNC(=O)c1cccc2nc3ccccc3nc12`, the activity change was -78.6% (active).

As to `COc1ccc(OCC(=O)Nc2ccc(N3CCC(C)CC3)cc2)cc1`, the activity change was 2.27%.

Turning to `Nc1cc(C(=O)N2CCN(c3ccccc3Cl)CC2)ccc1N1CC2CC(C1)c1cccc(=O)n1C2` (stereo unspecified), the activity change is 14.2%.

On to `C[C@@H]1CN([C@H](C)CO)C(=O)c2cc(Br)cnc2O[C@@H]1CN(C)Cc1cncnc1`, for which the activity change is -0.234%.

In the case of `Cc1cc(N2CCN(C)CC2)nc2ccc(NC(=S)N3CCOCC3)cc12`, the activity change is -0.695%.

Take `Cc1ccc(S(=O)(=O)C2C(=O)NC3(C)CC2c2ccccc2O3)cc1` (stereo unspecified): the activity change was 12.4%.

With `Cc1cc(C)c(S(=O)(=O)NN=C2c3ccccc3[C@H]3Cc4csc[n+]4[C@@H]23)c(C)c1`, the activity change is -3.78%.

Turning to `C#CCN(C[C@H]1[C@H](OC(=O)NC2CCCC2)[C@H](OC(=O)NC2CCCC2)C[C@H]2C(=O)N(c3ccccc3)C(=O)[C@@H]12)S(=O)(=O)c1ccc(C)cc1`, the activity change was -9.89%.

As to `COCCNC(=O)COc1ccc(N(C)S(=O)(=O)c2ccc3ccccc3c2)cc1`, the activity change is 22.7%.

With `O=C1CCCC2=C1C(c1ccccc1)n1c(s/c(=C/c3cccc(F)c3)c1=O)=N2` (stereo unspecified), the activity change is 2.6%.

As to `O=c1c2ccccc2ncn1CCc1ccncc1`, the activity change was -6.13%.

With `C/C(=N\N(C)C)c1ccc(OCCOc2ccc([N+](=O)[O-])cc2)cc1`, the activity change was -52.7% (active).

Consider `COc1cc(/C=C2\Oc3ccc(C#Cc4ccc(O)cc4)cc3C2=O)cc(OC)c1`, for which the activity change is -79.1% (active).

Take `N=c1n(Cc2ccc(Cl)cc2)c2ccccc2n1CC(O)c1ccco1` (stereo unspecified): the activity change was -59.8% (active).

On to `CC1CN(C(=O)c2cccc(NS(=O)(=O)c3ccc(Br)cc3)c2)CC(C)O1` (stereo unspecified), for which the activity change was 53%.

For the molecule `C=C1C(=O)[C@]23C[C@H]1CCC2[C@@]1(C)C(C[C@@H]3O)[C@](C)(C(=O)O)CC[C@@H]1O` (stereo partly specified), the activity change was -91.2% (active).

As for `COc1cc2c(cc1OC)C(/C=C/c1ccco1)=NCC2`, the activity change was -75.5% (active).

Regarding `COc1ccc(-c2nnc(-c3ccc4ccccc4c3)o2)cc1`, the activity change was -20.9%.

On to `O=C(Nc1ccc(F)cc1)C(=O)c1cn(CC(=O)N2CCOCC2)c2ccccc12`, for which the activity change was 8.7%.

On to `Cc1ccc(C)c(NC(=O)c2cc(-c3cc(C)cc(C)c3O)n[nH]2)c1`, for which the activity change is -93.5% (active).

Regarding `CCCCN1CC(C)(C)[C@H](CC(=O)Nc2ccc(Br)cc2)C1=O`, the activity change was -25.6%.

Turning to `Cc1cc(Br)cn2c(Cc3ccsc3)c(-c3ccc(C#N)cc3)nc12`, the activity change is -10.8%.

With `COCc1[nH]nc2c1C(C1C=CCCC1)C(C#N)=C(N)O2` (stereo unspecified), the activity change was -72.1% (active).

Turning to `O=C1Nc2ccccc2NC(c2ccc3c(c2)OCO3)=C1N(Cc1ccc(F)cc1)C(=O)c1ccco1`, the activity change is -23.7%.

On to `CC(C)(C)n1nnnc1C(c1ccc2ncccc2c1)N1CCSCC1` (stereo unspecified), for which the activity change is -23.4%.

Take `COC(=O)c1cc2c(N)c(C(=O)c3ccc(Cl)cc3)sc2nc1C(OC)OC`: the activity change was -7.51%.

Take `CCC(c1nnnn1Cc1ccccc1)N(Cc1cc2cc(OC)ccc2[nH]c1=O)CC1CCCO1` (stereo unspecified): the activity change was 0%.

Turning to `CC(C)(CNCC(O)c1ccccc1)N1CCOCC1` (stereo unspecified), the activity change is -7.93%.

Turning to `CCc1cc2c(NC3CCCC3)ncnc2s1`, the activity change was -11.8%.

In the case of `Nc1nc2cc(Cl)ccc2n1N`, the activity change is 32.9%.

Take `Cc1nc(-c2ccc([N+](=O)[O-])cc2)c(-c2ccccc2)o1`: the activity change was -1.34%.

Turning to `O=C(Nc1ccccc1)Nc1ccccc1C(=O)NCc1ccco1`, the activity change was -56.9% (active).

In the case of `CC(C)(C)C(=O)CN1C2=NCCN2c2ccccc21`, the activity change was 0%.

Take `CCCCN1C(=O)C(CC(=O)NCc2cccs2)CC(C(=O)N2CCCCCC2)=C1C` (stereo unspecified): the activity change was 7%.

Take `COc1ccc(NS(=O)(=O)c2ccc(C(=O)Nc3c(C)n(C)n(-c4ccccc4)c3=O)cc2)cc1`: the activity change is -16.8%.

Consider `Clc1ccc(-c2cc(C3CCNCC3)[nH]n2)c(Cl)c1`, for which the activity change is -79.9% (active).

For the molecule `CC(NC(=O)c1ccc(N2CCNCC2)c([N+](=O)[O-])c1)C12CC3CC(CC(C3)C1)C2` (stereo unspecified), the activity change was -72.6% (active).

For the molecule `COc1cccc(-c2cnc(C(O)c3ccccc3OC)[nH]2)c1` (stereo unspecified), the activity change was 26.3%.

As for `O=[N+]([O-])c1ccc(N2CCN(c3ccc(F)cc3)CC2)cn1`, the activity change is -1.6%.

As for `Cc1cc(C)c2nc(-c3cccnc3)cc(C(=O)Nc3ccc(S(=O)(=O)Nc4onc(C)c4C)cc3)c2c1`, the activity change was 16.5%.

Turning to `COc1cccc(-c2ccc3c(c2)N(Cc2ccccc2OC)C(=O)C(C)S3)c1` (stereo unspecified), the activity change is 43.9%.

With `CCN1C(=O)N[C@@H](c2ccccc2)C(C(=O)OC)=C1C`, the activity change is 15%.

Take `CCOC(=O)C1CCCN(C(=O)/C=C/c2ccc(OC)cc2)C1` (stereo unspecified): the activity change was -6.92%.

Regarding `CCCCCNC(=O)C1c2ccccc2Oc2ccccc21`, the activity change is -3.75%.

Turning to `COc1cc(C=NC2CCCCC2)ccc1O`, the activity change was 9.61%.

Turning to `CCN(CC)CCNC(=O)Cn1cnc2sc(C)c(S(=O)(=O)N3CCOCC3)c2c1=O`, the activity change is 14.7%.
